# The list is not random: actives were taken first. Their share in the collection is about 11%.
# G9a block: qHTS Assay for Inhibitors of Histone Lysine Methyltransferase G9a; Histone-lysine N-methyltransferase EHMT2 (Homo sapiens), Q96KQ7; G9a H3K9 monomethylation, AlphaScreen, 2 h; Potency, µM (doses to about 102 µM), for the others: top-dose activity, negative = inhibition, usual class: inhibitors; hit rate 8.8% among 350,000; further: potency means the concentration at half of the fitted maximal effect; on the % scale 0 is the no-effect control and ±100 the full control effect; nearly all actives have a fitted effect of over 75% in size
#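 Enzyme 20 nM + cpd, 15 min RT; add b-H3K9 pep 500 nM / SAM 20 uM; 2 h RT; anti-H3K9me1 Ab 0.5 ug/mL + SA donor / anti-rabbit acceptor beads 20 ug/mL each, 10 min; AlphaScreen read.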
# BAZ2B inh: qHTS Assay for Inhibitors of BAZ2B; Potency, µM (top dose mostly 114 µM), without a hit: top-dose activity change, negative = inhibition, hits mostly inhibitors; Bromodomain adjacent to zinc finger domain protein 2B (Homo sapiens), Q9UIF8; AID 504333, 2011; hit rate 4.4% among 360,000; AlphaScreen BAZ2B-H3K14Ac peptide displacement; further: potency means the concentration at half of the fitted maximal effect; on the % scale 0 is the no-effect control and ±100 the full control effect; nearly all actives have a fitted effect of over 60% in size
#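 Complex of BAZ2B and biotin-H3K14Ac (50 nM apiece) forms over 30 min at RT, then faces library compounds up to 110 uM for another 30 min; AlphaScreen beads added, 20 min dark incubation, luminescence read.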
# VDR inh: Inhibitors of the vitamin D receptor (VDR): qHTS | Vitamin D3 receptor (Homo sapiens), P11473 | VDR-SRC2-3 peptide fluorescence polarization, 2 h | Potency, µM, without a hit: max response, negative = inhibition, actives largely listed as inhibitors | hit rate 0.93% among 400,000; further: potency means the concentration at half of the fitted maximal effect; on the % scale 0 is the no-effect control and ±100 the full control effect
#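 Reagent solutions, kept cold and dark, are dispensed first; compounds are then pinned in at 23 nl, plates briefly spun, and incubated 2 h at ambient temperature. Inhibition of VDR–SRC2-3 peptide binding is read by fluorescence polarization.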
# JMJD2A Tudor inh: qHTS Assay for Inhibitors of JMJD2A-Tudor Domain; Potency, µM (series often up to 114 µM), for the others: at the top dose activity change, negative = inhibition, hits mostly inhibitors; hit rate 4.4% among 390,000; AlphaScreen JMJD2A-Tudor / H3K4me3 peptide binding; further: potency means the concentration at half of the fitted maximal effect; on the % scale 0 is the no-effect control and ±100 the full control effect; nearly all actives have a fitted effect of over 50% in size
# PLK1 PBD inh: qHTS for Inhibitors of PLK1-PDB (polo-like kinase 1 - polo-box domain): Primary Screen | Potency, µM, for the others: max response, negative = inhibition, actives largely listed as inhibitors | Serine/threonine-protein kinase PLK1 (Homo sapiens), P53350 | hit rate 2.8% among 360,000 | AID 720504, 2013 | Plk1 PBD binding of FITC phosphopeptide, fluorescence polarization; further: potency means the concentration at half of the fitted maximal effect; series mostly up to about 57 µM; on the % scale 0 is the no-effect control and ±100 the full control effect; nearly all actives have a fitted effect of over 65% in size
# HP1b binding inh: HTS for Inhibitors of HP1-beta Chromodomain Interactions with Methylated Histone Tails | AID 540317, 2011 | Chromobox protein homolog 1 (Homo sapiens), P83916 | AlphaScreen HP1-beta / biotin-H3K9me3 peptide binding | Potency, µM (titrated, usually from 114 µM), for the others: at the top dose activity change, negative = inhibition, most hits filed as inhibitors | hit rate 0.56% among 390,000; further: potency means the concentration at half of the fitted maximal effect; nearly all actives have a fitted effect of over 70% in size
#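 HP1-beta protein (50 nM final) preincubated 30 min at room temperature with biotinylated H3(1-18)K9me3 peptide (50 nM) in PBS pH 7.4, 0.01% Tween-20, then compound added for 30 min. AlphaScreen streptavidin donor/nickel chelate acceptor beads (10 ug/mL final), 30 min dark, luminescence read.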
# USP1-UAF1 confirm: Inhibitors of USP1/UAF1: Hit Validation in Primary Assay; shares compounds with VDR inh; Ub-Rhodamine cleavage, fluorescence kinetic read; Potency, µM (titrated, usually from 114 µM), inactives show top-dose activity change, negative = inhibition, actives largely listed as inhibitors; hit rate 50% among 50
# VDR confirm: qHTS for Inhibitors of the vitamin D receptor (VDR): Hit Validation in Primary Screen; shares compounds with VDR inh; VDR-coactivator inhibition assay, qHTS confirmation; hit rate 89% among 840; Potency, µM, most hits filed as inhibitors; AID 602199, 2012; further: potency means the concentration at half of the fitted maximal effect
# VDR FP: qHTS for Inhibitors of the vitamin D receptor (VDR): Hit Validation using a Fluorescein Assay; shares compounds with VDR inh; VDR-coactivator binding, fluorescein fluorescence polarization; Potency, µM (doses to about 57.1 µM), for the others: at the highest dose activity change, negative = inhibition, actives largely listed as inhibitors; hit rate 48% among 840; further: potency means the concentration at half of the fitted maximal effect
# VDR bla reporter: qHTS for Inhibitors of the vitamin D receptor (VDR): Hit Validation using a Beta-Lactamase Assay; VDR beta-lactamase reporter cells, FRET ratio; cells co-treated with VDR agonist LG190178; shares compounds with VDR inh; Potency, µM (top dose mostly 46.1 µM), inactives show at the highest dose activity change, negative = inhibition, usual class: inhibitors; hit rate 23% among 840; further: potency means the concentration at half of the fitted maximal effect; on the % scale 0 is the no-effect control and ±100 the full control effect
# VDR cytotox: qHTS for Inhibitors of the vitamin D receptor (VDR): Hit Validation using a Cytotoxicity Assay | shares compounds with VDR inh | cytotoxicity counter-screen, cell viability, qHTS | Potency, µM (doses to about 48.3 µM), inactives show at the highest dose activity change, negative = cytotoxicity, actives largely listed as cytotoxic | hit rate 18% among 840 | AID 602204, 2012;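 further: potency means the concentration at half of the fitted maximal effect; plate controls were DMSO for no effect and high-concentration cycloheximide for full effect; nearly all actives have a fitted effect of over 75% in size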
# The depositor's hits bear a star; ? = inconclusive; / = no result given; ! = repeats disagree; [ ] = another dose, or the depositor's remark. The call rests on the fitted dose curve; in most records, active means well fitted curve in the direction sought with a large enough effect; inconclusive means small, poorly fitted or top-dose-only effect, or another doubt; inactive means no such curve, though single readings can be large; an effect the other way counts as inactive or inconclusive.
SMILES,G9a block,BAZ2B inh,VDR inh,JMJD2A Tudor inh,PLK1 PBD inh,HP1b binding inh,VDR confirm,VDR FP,VDR bla reporter,VDR cytotox,others
CCOC(=O)COc1ccc(/C=C2\C(=O)NC(=S)N(c3ccc(OC)cc3)C2=O)cc1OC,?,?,45µM*,35µM*,15µM*,11%,24*,14µM*,22%,15%,
O=c1oc2ccccc2c(O)c1[C@H]1c2ccc(O)cc2Oc2c1c(=O)oc1ccccc21,/,-13%,79µM*,-21%,?,16%,30*,?,21µM*,-31%,
CCOC(=O)[C@]12Cc3cc(Cl)ccc3[C@H]1N(C)C(=O)c1ccccc12,/,/,/,/,-28%,/,/,/,/,/,
CCN1C[C@]2(C)CC[C@H](OC)[C@@]34[C@H]1C1(OCO[C@@]15C[C@H](OC)C1C[C@]3(O)C5[C@H]1OC)[C@@H](O)[C@H]24,/,/,6%,/,/,/,/,/,/,/,
C=C1[C@@H]2C[C@]3(C(CC2=O)[C@]24C5C[C@H]3[C@H]2N(CC)C[C@]5(C)CC[C@@H]4O)[C@@H]1O (some centres undefined),/,/,-14%,/,/,/,/,/,/,/,
CS(=O)(=O)c1ncc(Cl)c(C(=O)Nc2ccc3ccccc3c2)n1,10µM*,-36%,13µM*,3%,9.5µM*,41%,8.4*,?,16µM*,?,
CCN(CC)C(=O)N[C@H]1C=C2c3cccc4[nH]cc(c34)C[C@@H]2N(C)C1,?,/,-9%,/,/,/,/,/,/,/,USP1-UAF1 confirm=-9%[56.8 µM]
CCCc1ccc(OCC(=O)Nc2ccc(Cl)cc2C(=O)c2ccccc2)cc1,?,-1%,-15%,12%,/,27%,/,/,/,/,
CCCCn1c(=O)c(C=Nc2cc([N+](=O)[O-])ccc2OC)c(O)n(CCCCl)c1=O,?,?,8%,?,-11%,-3%,/,/,/,/,
Nc1nc(Sc2ccc([N+](=O)[O-])c3nonc23)c2[nH]cnc2n1,/,/,14µM*,28µM*,1.5µM*,8.9µM*,3.4*,?,?,11µM*,
CCOc1ccc(/C=C2/C(=O)NC(=O)N(CCc3ccc(F)cc3)C2=O)cc1,?,-26%,79µM*,-15%,2.7µM*,21%,?,18µM*,17%,?,
Cc1cccc2sc(NC(=O)c3cccn(Cc4ccccc4)c3=O)nc12,20%[59 µM],-12%,7%,-8%,/,-11%,/,/,/,/,
COc1ccc(-n2c(O)c(/C=C3\C=Nc4ccc(Br)cc43)c(=O)[nH]c2=O)c(OC)c1,32µM*,?,50µM*,?,2.1µM*,5%,17*,?,?,?,
CCN1C(=O)/C(=C\C(=O)c2cccs2)c2cc(Br)ccc21,?,16µM*,35µM*,28µM*,5.3µM*,22µM*,6.7*,?,?,?,
Cc1ccc(N2C(=O)NC(=O)/C(=C\c3cnc(-c4ccccc4)nc3)C2=O)cc1,?,1%,22µM*,?,8.4µM*,-19%,27*,?,11%,9%,
Cc1ccc(OP2(=O)Nc3cc(C)c(C)cc3S2)cc1 (centres undefined),/,/,7.9µM*,1.3µM*,1.7µM*,-7%[57 µM],6.7*,?,7%,-12%,
COc1cccc(NC(=O)Cn2c(-c3nonc3N)nc3ccccc32)c1,-1%[59 µM],1%,14%,-6%,/,42%,/,/,/,/,
COc1ccc(-n2c(/C=C3\C(=O)Nc4ccccc43)nc3ccccc3c2=O)cc1,-3%,2%,17%,1%,3%,-1%,/,/,/,/,
COc1ccc([N+](=O)[O-])c(S(=O)(=O)c2ccc(Cl)cc2)n1,18µM*,-29%,32µM*,-28%,3µM*,33%,3*,?,7.3µM*,?,
OCCN1CCN(CCCN2c3ccccc3Sc3ccc(C(F)(F)F)cc32)CC1,11µM*!,?,-2%,79µM*,-27%,10%,/,/,/,/,USP1-UAF1 confirm=?
CCC(=O)O[C@@](Cc1ccccc1)(c1ccccc1)[C@@H](C)CN(C)C,25%[21.5 µM],/,0%,/,/,/,/,/,/,/,
COc1cc(C)cc(CN2CC=C(c3ccccc3)CC2)c1O,?,/,8%,?,-12%,-20%,/,/,/,/,
CC1Cc2ccccc2N1Cc1cccc(S(=O)(=O)N(C)C)c1 (centres undefined),-8%[2.33 µM],?,-4%,?,?,?,/,/,/,/,
CN1C2CCC1/C(=C/c1ccccn1)C(=O)/C2=C\c1ccccn1,?,-24%,28µM*,79µM*,27µM*,-3%,2.7*,?,2.1µM*,21µM*,
